# BL2 CD40 inh – CD40 pathway inhibition in BL2 cells; BL2 NF-kB luciferase reporter, CD40L-induced, 4 h; inhibition, % at 10 µM; 83,000 compounds, 0.94% hits;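 active = mean inhibition of at least 50% with a set share of replicates also reaching that level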;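 note: 0% = neutral control wells and 100% = IKK inhibitor VII at 50 µM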
# * hit, by the source's call; ! = not active in a repeat; [ ] = dose if it differs, or a comment. This excerpt belongs to a sample that is enriched for hits.
SMILES,BL2 CD40 inh
Cc1c(C(=O)N2CCCC(C(F)(F)F)C2)oc2ccccc12 (stereo not given),-22
C[C@@H]1CN([C@H](C)CO)C(=O)c2c(c3ccccc3n2C)-c2ccccc2CO[C@H]1CN(C)C(=O)Nc1cccc(F)c1,5
COc1ccc(-c2ccc(C3[C@@H]4CN(Cc5cccc(OC)c5)C[C@H]3N4)cc2)cc1 (stereo not given in full),3
Cc1ccc(-c2cnc3c(c2)C(=O)N([C@H](C)CO)C[C@H](C)[C@H](CN(C)C(=O)CN(C)C)O3)cc1,-6[25 µM]
Cc1cc(C)c2c(c1)SC1=NC(c3ccccc3)(C(F)(F)F)NC(=O)N12 (stereo not given),50*
C[C@]12CC[C@H](O)CC1=CCC1C2CC[C@@]2(C)C1CC[C@@H]2NC(=O)[C@@H](N)Cc1ccccc1 (stereo not given in full),10
CSC1SCC2C(=O)N(C)C(C(C)C)C(=O)OCC(NC(=O)c3cnc4ccccc4n3)C(=O)NC(C)C(=O)N(C)C1C(=O)N(C)C(C(C)C)C(=O)OCC(NC(=O)c1cnc3ccccc3n1)C(=O)NC(C)C(=O)N2C (stereo not given),92*
Cc1ccc(CN(C)C[C@@H]2OCc3cnnn3CCCC(=O)N([C@H](C)CO)C[C@@H]2C)cc1,3
Cc1cnc(NC(=O)c2cc3ccccc3o2)s1,56*
CCS(=O)(=O)Nc1ccc2c(c1)C(=O)N(C)[C@H]1CC[C@@H](CC(=O)N[C@H]3CCN(Cc4ccccc4)C3)O[C@H]1CO2,-4[25 µM]
O=C(C1CCOCC1)N1CC(=O)N2[C@H](C1)[C@@H](c1ccc(C#CCc3ccccc3)cc1)[C@@H]2CO,58*[25 µM]
c1ccc(-c2noc(-c3cccnc3)n2)nc1,-3
Nc1nnc(CCOc2ccc(Cl)cc2)s1,-4
CCS(=O)(=O)N1Cc2ccccc2CC1C(=O)Nc1nc2ccccc2s1 (stereo not given),61*
COc1ccc(NC(=O)N2C[C@@H]3N[C@H](C2)C3c2ccc(-c3cccc(F)c3)cc2)cc1 (stereo not given in full),-5[25 µM]
O=C(C[C@@H]1C=C[C@@H](NC(=O)NC2CCCC2)[C@@H](CO)O1)NCc1ccc(F)cc1,-4
OCCOCCN1CCN(C(c2ccccc2)c2ccc(Cl)cc2)CC1 (stereo not given),16
O=C(C[C@@H]1C[C@@H]2c3cc(NC(=O)NC4CCCC4)ccc3O[C@@H]2[C@H](CO)O1)NCCc1ccccc1,-2
COc1cc(/C=N/n2cnnc2)ccc1OCC(=O)N1CCOCC1,6
C1=C(CN2CCOCC2)COc2c1cccc2OCC1CNCCO1 (stereo not given),1[25 µM]
Cc1cc(C)c2nc(C(F)(F)F)c(C#N)c(N)c2c1,20
O=C(c1cccnc1)N1C[C@H]2[C@@H](c3ccccc31)[C@@H](CO)N2C(=O)Nc1cccc(F)c1,4[25 µM]
C[C@@H]1CN([C@@H](C)CO)C(=O)c2c(c3ccccc3n2C)-c2ccccc2CO[C@H]1CN(C)C(=O)Nc1cccc(C(F)(F)F)c1,70*[25 µM]
CSc1nsc(SC)c1C(=O)OCC(F)(F)F,-17
Cc1ccc(-c2cnc3c(c2)C(=O)N([C@@H](C)CO)C[C@@H](C)[C@@H](CN(C)C(=O)CN(C)C)O3)cc1,7[25 µM]
SMILES,BL2 CD40 inh
C[C@H](CO)N1C[C@H](C)[C@@H](CN(C)C(=O)Nc2ccccc2)OCCCC[C@H](C)Oc2ccc(NC(=O)Nc3ccc4c(c3)OCO4)cc2C1=O,1
O=C(NCc1cc(F)cc(F)c1)[C@H]1[C@H](CO)[C@H]2Cn3c(cccc3=O)[C@@H]1N2,-1[25 µM]
CC(=O)N(C)C[C@H]1Oc2c(NS(C)(=O)=O)cccc2C(=O)N(C)C[C@H]1C,2
N#CCC(=O)Nc1ccc(C(=O)OCC(=O)c2ccc3c(c2)OCO3)cc1,-63
COc1ccc(C(=O)Nc2ccc(NC(C)=O)cc2)cc1S(=O)(=O)N1CCCC1,-1
O=C1CCCN1c1ccc(S(=O)(=O)Nc2ccc3c(c2)OCCO3)cc1,19
C[C@H]1CN([C@@H](C)CO)C(=O)c2ccccc2-c2ccccc2CO[C@@H]1CN(C)Cc1ccc(C(F)(F)F)cc1,4
O=C(Nc1ccccc1Cl)N1[C@@H]2CNC[C@H]1C2c1ccc(/C=C/c2ccccc2)cc1 (stereo not given in full),58*!
O=C(COC(=O)c1cccs1)c1ccc2ccccc2c1,-83
O=C(C[C@@H]1C[C@@H]2c3cc(NC(=O)Nc4ccccc4F)ccc3O[C@@H]2[C@@H](CO)O1)NC1CCCCC1,-9[25 µM]
Cc1cc(C(=O)N2CCC(C(=O)O)CC2)c(C)o1,0
Cc1cc(C(=O)COc2ncnc3sccc23)c(C)n1C,-76
O=C(c1ccncc1)N1CC[C@@H]2[C@H](CO)Nc3ccc(-c4ccc(F)cc4)cc3[C@@H]21,-47[25 µM]
O=C(COC(=O)c1ccccc1[N+](=O)[O-])c1ccc(C2CCCCC2)cc1,91*
CCS(=O)(=O)Nc1ccc2c(c1)C(=O)N(C)[C@H]1CC[C@@H](CC(=O)N[C@@H]3CCN(Cc4ccccc4)C3)O[C@@H]1CO2,-16[25 µM]
Cc1noc(C)c1NC(=O)N(C)C[C@@H]1OCCCC[C@H](C)Oc2ccc(NC(=O)Nc3ccc(C(F)(F)F)cc3)cc2C(=O)N([C@H](C)CO)C[C@@H]1C,28[25 µM]
COc1ccc(S(=O)(=O)N(C)C[C@@H]2Oc3ccc(NS(=O)(=O)c4c(C)noc4C)cc3C(=O)N([C@@H](C)CO)C[C@@H]2C)cc1,7[25 µM]
CN(C)c1ccc(C=c2c3cc(O)ccc3n3c2cc(-c2ccccc2)[n+]3C)cc1,80*
C[C@H]1CN([C@@H](C)CO)C(=O)c2c(c3ccccc3n2C)-c2ccccc2CO[C@H]1CN(C)C(=O)Nc1ccccc1C(F)(F)F,59*[25 µM]
COc1ccc(C(=O)Nc2ccc3c(c2)OCCO3)c(OC)c1,-26
O=C(CC1CC1)N1CC(=O)N2[C@H](CO)[C@@H](c3ccc(/C=C/c4ccccc4)cc3)[C@H]2C1,22[25 µM]
C[C@H](CO)N1C[C@H](C)[C@H](CN(C)C(=O)c2cc(Cl)cc(Cl)c2)OCc2ccccc2-c2c(n(C)c3ccccc23)C1=O,42[25 µM]
O=C(c1ccccn1)N1CC(=O)N2[C@H](CO)[C@H](c3ccc(C4=CCCC4)cc3)[C@@H]2C1,5[25 µM]
O=C(CN1CCCC1)N1c2ccccc2C=Cc2ccccc21,11
Cc1nc(C)c(NC(=O)N2CCc3ccccc32)cc1NC(=O)N1CCc2ccccc21,10
SMILES,BL2 CD40 inh
COc1ccc2c3c(n(C)c2c1)[C@@H](CO)N(CC1CC1)CC31CN(C(=O)Nc2ccc(F)cc2F)C1,11[25 µM]
O=C(Nc1ccc(F)cc1)N1CC(=O)N2[C@H](C1)[C@H](c1ccc(-c3cccc(F)c3)cc1)[C@@H]2CO,-3[25 µM]
C[C@@H]1CCCCO[C@H](CN(C)C(=O)Nc2ccc(C(F)(F)F)cc2)[C@@H](C)CN([C@H](C)CO)C(=O)c2cc(NS(=O)(=O)c3cn(C)cn3)ccc2O1,-5[25 µM]
O=C(/C=C/c1ccccc1)Nc1cccc(C(=O)O)c1,82*
O=C(Nc1ccccc1N1CCCCC1)c1ccc(-c2ccc(Cl)cc2)o1,-2
C[C@@H]1CN([C@H](C)CO)C(=O)c2cccc(NS(=O)(=O)c3ccc(F)cc3)c2O[C@H]1CN(C)C(=O)NC1CCCCC1,-2[25 µM]
COC(=O)c1cccc(NC(=O)/C=C/c2cccc([N+](=O)[O-])c2)c1,-30
Cn1cnc(CCNC(=O)C[C@H]2CC[C@@H]3[C@H](COC[C@@H](O)CN3C(=O)Nc3ccc(C(F)(F)F)cc3)O2)c1,21[25 µM]
C[C@H]1CN([C@@H](C)CO)C(=O)c2c(c3ccccc3n2C)-c2ccccc2CO[C@@H]1CN(C)C(=O)c1cc(Cl)cc(Cl)c1,40[25 µM]
CCCNC(=O)N1[C@H](C#N)[C@H](c2ccc(C#Cc3cccc(F)c3)cc2)[C@H]1CO,77*[25 µM]
N#C[C@H]1[C@@H](c2ccc(C#Cc3ccccc3F)cc2)[C@H](CO)N1C(=O)C1CCC1,-1
COCC(=O)N(C[C@H]1N[C@@H](CO)[C@@H]1c1ccc(C2=CCCC2)cc1)C(C)C,0
COc1cn(-c2ccccc2)nc1C(=O)Nc1ccccc1,-76
NC(c1csc(Nc2cc(Oc3ccccc3)ncn2)n1)c1ccccc1Cl (stereo not given),-15
COc1ccc(N2CCN(C(=O)Cn3c(=O)c4cccn4c4cccnc43)CC2)cc1,-5
Cc1cc(C)c2c(N)c(C(=O)Nc3nccs3)sc2n1,70*
C[C@@H]1C[C@H]2[C@@H]3CCC4=CC(=O)C=C[C@]4(C)[C@@]3(F)[C@@H](O)C[C@]2(C)[C@@]1(O)C(=O)COP(=O)(O)O,51*
CO[C@@H]1CN(C)C(=O)c2ccc(NC(=O)C3CCCC3)cc2OC[C@H](C)N(CC2CC2)C[C@@H]1C,-6
c1ccc(-c2noc(-c3ccno3)n2)nc1,-25
